Only some compounds are listed: those with a hit (about 7.3% of all), similar ones and a draw of the others.
NPC1 prom act = NPC1 promoter activation; AID 485313; 2.4% of 320,000 active; Huh7 NPC1 promoter luciferase reporter, 24 h; Potency, µM (doses to about 9.22 µM), actives largely listed as activators; note: nearly all actives have a fitted effect of over 60% in size
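Readout is luciferase luminescence, reflecting NPC1 promoter activation in stably transfected Huh7 cells after 24 h compound exposure at 37 °C in reduced-serum medium with 10% FBS.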
Rab9 promoter act = Rab9 promoter activation; Potency, µM (titrated, usually from 9.22 µM), usual class: activators; AID 485297; 2.8% of 320,000 active; Huh7 Rab9 promoter-luciferase reporter, luminescence, 24 h; note: nearly all actives have a fitted effect of over 60% in size
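Huh7 reporter line, Rab9 promoter upstream of luciferase. Compound exposure 24 h at 37 °C in reduced-serum medium with 10% FBS. Read-out: luminescence.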
ELG1 genotoxic = genotoxicity induction in ELG1-luciferase HEK293T cells | HEK293T ELG1-luciferase reporter, luminescence, 16 h | Potency, µM (doses to about 46 µM), most hits filed as activators | 1.3% of 330,000 active; note: nearly all actives have a fitted effect of over 60% in size
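HEK293T cells expressing luciferase-tagged ELG1 were exposed to compound or DMSO vehicle for 16 hr at 37 °C and 5% CO2. Luciferase activity was then measured with ONE-Glo after 30 min at room temperature.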
FLuc modulator = firefly luciferase modulation, counter-screen for miR-21 project; AID 588342; 6.9% of 360,000 active; purified FLuc, Km substrates, luminescence inhibition; P08659; Potency, µM (highest dose often 57.5 µM), most hits filed as inhibitors; note: nearly all actives have a fitted effect of over 55% in size
Target sequence (P08659 whole entry, looked up): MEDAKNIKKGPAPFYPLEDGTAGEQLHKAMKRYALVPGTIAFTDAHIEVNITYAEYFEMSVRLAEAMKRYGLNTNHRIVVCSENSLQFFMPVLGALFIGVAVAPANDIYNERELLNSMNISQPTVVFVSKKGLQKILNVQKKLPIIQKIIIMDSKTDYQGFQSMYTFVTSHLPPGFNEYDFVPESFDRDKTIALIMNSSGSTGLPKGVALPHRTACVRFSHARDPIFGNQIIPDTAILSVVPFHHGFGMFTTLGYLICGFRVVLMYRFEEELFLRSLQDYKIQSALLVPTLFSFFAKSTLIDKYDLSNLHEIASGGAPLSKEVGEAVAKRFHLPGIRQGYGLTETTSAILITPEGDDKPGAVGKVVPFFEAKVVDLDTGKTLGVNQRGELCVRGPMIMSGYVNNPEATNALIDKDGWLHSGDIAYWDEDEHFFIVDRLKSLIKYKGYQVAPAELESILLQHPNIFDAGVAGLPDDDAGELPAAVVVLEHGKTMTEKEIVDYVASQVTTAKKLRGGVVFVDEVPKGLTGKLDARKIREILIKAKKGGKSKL
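Biochemical qHTS of compounds, final roughly 60 µM downward over six points, against 10 nM purified firefly luciferase using Km concentrations of substrates (10 uM D-luciferin, 10 uM ATP) in Tris acetate pH 7.5 buffer; luminescence output.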
Luc counter = counter-screen: inhibitors of Kinase-Glo firefly luciferase | Q27757 | Kinase-Glo luciferase, ATP luminescence, 8 min | Potency, µM (doses to about 38.3 µM), usual class: inhibitors | 0.28% of 200,000 active; note: nearly all actives have a fitted effect of over 60% in size
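Recombinant Kinase-Glo luciferase, 10 uM ATP (linear range), luciferin; imidazole pH 7.2 / KCl / MgCl2 / Tween / BSA buffer; 8 min RT; luminescence.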
SMN2 splice enh = increases expression of the SMN2 splice variant; HEK293 SMN2-luciferase splicing reporter, luminescence, 30-36 h; Potency, µM (doses to about 46.1 µM), most hits filed as activators; 2.8% of 210,000 active; note: nearly all actives have a fitted effect of over 55% in size
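HEK293 cells carry an SMN2 minigene-luciferase reporter in which exon 7 inclusion puts luciferase in frame. Cells were seeded at 2000 cells/well, attached for 10-12 hours, then exposed to compounds for 30-36 hours at 37C before ONE-Glo luminescence.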
Of the large screens only hits and unclear results are named; the others gave an inactive call. Calls come from the whole dose curve; as a rule, active = well fitted curve in the direction sought with a large enough effect; inconclusive = small, poorly fitted or top-dose-only effect, or another doubt; inactive = no such curve, though single readings can be large; an effect the other way counts as inactive or inconclusive.

CCCN1CCN(CCCNC(=O)c2cnn(-c3ccc(F)cc3)c2-n2cccc2)CC1	none (no result: NPC1 prom act, Rab9 promoter act, ELG1 genotoxic, Luc counter, SMN2 splice enh)
COc1ccccc1NC(=O)C1=C(C)Nc2nc(SCc3ccccc3)nn2C1c1ccccn1 (centres undefined)	none (no result: NPC1 prom act, Rab9 promoter act, ELG1 genotoxic, Luc counter)
COC(=O)c1ccc(-c2ccc(/C=N/NC(=O)Cc3nnc(N)s3)o2)cc1	NPC1 prom act 4.5µM, Rab9 promoter act inconclusive, FLuc modulator inconclusive (no result: Luc counter, SMN2 splice enh)
CCN(C(=O)CSc1nc2ccccc2n1CC(=O)Nc1cccc(C#N)c1)c1ccccc1	none (no result: NPC1 prom act, Rab9 promoter act, ELG1 genotoxic, Luc counter, SMN2 splice enh)
COc1cccc(C(=O)Nc2nc(-c3ccc(Br)cc3)ns2)c1	none (no result: NPC1 prom act, Rab9 promoter act, ELG1 genotoxic, Luc counter, SMN2 splice enh)
CCC(=O)Nc1cc2nn(-c3ccccc3)nc2cc1Cl	NPC1 prom act 0.316µM, Rab9 promoter act 0.282µM, ELG1 genotoxic 0.517µM, FLuc modulator 0.675µM, SMN2 splice enh 0.891µM
CN(C)/C=C/c1oc2ccc(O)cc2c1[N+](=O)[O-]	Rab9 promoter act 3.16µM, ELG1 genotoxic inconclusive, FLuc modulator inconclusive
O=C(N/N=C/c1ccccc1O)c1ccc2c(c1)OCO2	NPC1 prom act inconclusive, ELG1 genotoxic 14.6µM, FLuc modulator 2.69µM (no result: Luc counter, SMN2 splice enh)
N/C(=N\OC(=O)c1cccc(Cl)c1)c1ccncc1	ELG1 genotoxic inconclusive, FLuc modulator 19µM (no result: SMN2 splice enh)
CCCCCC(=O)/C=C/[C@H]1[C@H](O)CC(=O)[C@@H]1C/C=C\CCCC(=O)O	none (no result: NPC1 prom act, Rab9 promoter act, ELG1 genotoxic, FLuc modulator)
O=C(/C=C/c1cccnc1)c1cc(F)ccc1O	none (no result: Luc counter, SMN2 splice enh)
COC(=O)CCCC(=O)N1CCCC(CCC(=O)NCc2ccc(F)c(F)c2)C1 (centres undefined)	ELG1 genotoxic inconclusive, FLuc modulator 17µM (no result: SMN2 splice enh)
CCOC(=O)c1cnc2c(-c3cccc(Br)c3)cnn2c1C	NPC1 prom act 3.2µM, Rab9 promoter act 3.5µM, ELG1 genotoxic inconclusive, FLuc modulator 2.4µM (no result: Luc counter, SMN2 splice enh)
CN(C)C(=O)COC(=O)c1ccccc1Nc1ccc(SC(F)F)cc1	NPC1 prom act inconclusive, Rab9 promoter act inconclusive, ELG1 genotoxic inconclusive, FLuc modulator 26.9µM, SMN2 splice enh 12.6µM
CN1C(=O)c2cccc3c(S(=O)(=O)Nc4ccccc4F)ccc1c23	ELG1 genotoxic 5.8µM (no result: Luc counter, SMN2 splice enh)
COc1ccc(NC(=O)c2cc3nc(-c4ccc(C)c(C)c4)cc(C(F)(F)F)n3n2)cc1	none (no result: NPC1 prom act, Rab9 promoter act, ELG1 genotoxic, Luc counter)
CCOC(=O)Cn1c(=O)oc2cc(S(=O)(=O)Nc3ccccc3F)ccc21	none (no result: NPC1 prom act, Rab9 promoter act, ELG1 genotoxic, Luc counter)
CC1(C)CCC[C@@](C)([C@H]2CC[C@]3(C)[C@@H]2[C@H](O)C[C@@H]2[C@@]4(C)CC[C@H](O)C(C)(C)[C@@H]4[C@@H](O)C[C@]23C)O1	none (no result: NPC1 prom act, Rab9 promoter act, ELG1 genotoxic, FLuc modulator, SMN2 splice enh)
Cc1ccc2c(c1)CCCN2C(=O)c1ccc2c(c1)OCO2	none
CCOc1ccc(-c2cc(C(=O)N3CCN(c4cc(Cl)ccc4C)CC3)c3ccccc3n2)cc1	FLuc modulator 9.5µM (no result: NPC1 prom act, Rab9 promoter act, ELG1 genotoxic, Luc counter, SMN2 splice enh)
CCOC(=O)C1CCC(CN(Cc2c(Cl)cccc2Cl)S(=O)(=O)c2ccc(F)cc2)CC1 (centres undefined)	none (no result: NPC1 prom act, Rab9 promoter act, ELG1 genotoxic, Luc counter, SMN2 splice enh)
CCCCNc1ncnc2c1cnn2-c1ccc(Cl)cc1	NPC1 prom act inconclusive, Rab9 promoter act inconclusive, ELG1 genotoxic 2.3µM, FLuc modulator 2.7µM, SMN2 splice enh 5µM
CCOc1cc(C(=O)Nc2cc(C)ccn2)cc(OCC)c1OCC	none
Cc1csc(NC(=O)c2cccnc2)n1	none (no result: Luc counter, SMN2 splice enh)
CCCC(=O)Nc1nc(C(=O)OCC)cs1	none
Cc1ccc(C(=O)NCC(=O)Nc2cc(C)ccn2)cc1	ELG1 genotoxic inconclusive, FLuc modulator 26.9µM (no result: Luc counter, SMN2 splice enh)
Cc1ccc(C)c(S(=O)(=O)NCCc2csc(-c3ccc(Cl)cc3)n2)c1	none (no result: NPC1 prom act, Rab9 promoter act, ELG1 genotoxic, Luc counter, SMN2 splice enh)
COc1ccc(S(=O)(=O)N2CCC(n3c(C(F)(F)F)nc4cccnc43)CC2)cc1OC	none (no result: NPC1 prom act, Rab9 promoter act, ELG1 genotoxic, Luc counter, SMN2 splice enh)
COc1cccc(N2C(=O)CSC23C(=O)N(CC(=O)NCc2ccc(C)cc2)c2ccccc23)c1 (centres undefined)	none (no result: NPC1 prom act, Rab9 promoter act, ELG1 genotoxic, Luc counter, SMN2 splice enh)
CC1CN(C(=S)SCCN2Cc3ccccc3C2=O)CC(C)O1 (centres undefined)	none
CCCCN(C)CCNC(=O)c1cc2cc3ccc(OC)cc3nc2o1	none (no result: Luc counter, SMN2 splice enh)
COc1ccc(C(C[N+](=O)[O-])C2(c3ccc(OC)c(OC)c3)C(=O)c3ccccc3C2=O)cc1 (centres undefined)	Rab9 promoter act inconclusive, FLuc modulator 6.01µM, SMN2 splice enh 25.1µM
COc1ccc(O)c(/C=N/NC(=S)Nc2cccc(S(=O)(=O)N(C)C)c2)c1	FLuc modulator 10.7µM
CC(=O)Nc1cc2c(s1)c1cnn(Cc3ccccc3F)c(=O)c1n2C	none (no result: ELG1 genotoxic, Luc counter, SMN2 splice enh)

Source: PubChem BioAssay (National Center for Advancing Translational Sciences (NCATS))
